Mdm2-MdmX inh = inhibitors of human Mdm2/MdmX interaction; O15151+Q00987; inhibition, % at 8 µM; 3% of 330,000 active; SaOS-2 split-luciferase Mdm2/MdmX complementation, luminescence;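 active = inhibition of at least 50% at 8 µM in the primary screen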
Target sequence (O15151 whole entry, looked up): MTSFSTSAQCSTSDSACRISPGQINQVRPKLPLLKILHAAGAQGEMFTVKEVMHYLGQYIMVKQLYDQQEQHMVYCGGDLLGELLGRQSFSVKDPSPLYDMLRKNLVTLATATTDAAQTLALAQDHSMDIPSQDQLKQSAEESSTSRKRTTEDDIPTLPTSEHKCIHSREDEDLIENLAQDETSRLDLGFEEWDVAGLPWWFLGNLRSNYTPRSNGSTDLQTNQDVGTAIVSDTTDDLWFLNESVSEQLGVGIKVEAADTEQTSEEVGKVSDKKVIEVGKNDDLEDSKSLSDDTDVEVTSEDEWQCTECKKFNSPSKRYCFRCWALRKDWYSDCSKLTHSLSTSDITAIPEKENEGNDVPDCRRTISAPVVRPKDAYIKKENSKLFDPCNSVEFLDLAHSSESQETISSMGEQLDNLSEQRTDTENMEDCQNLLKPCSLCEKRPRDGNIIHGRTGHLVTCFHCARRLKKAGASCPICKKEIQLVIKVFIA
Target sequence (Q00987 whole entry, looked up): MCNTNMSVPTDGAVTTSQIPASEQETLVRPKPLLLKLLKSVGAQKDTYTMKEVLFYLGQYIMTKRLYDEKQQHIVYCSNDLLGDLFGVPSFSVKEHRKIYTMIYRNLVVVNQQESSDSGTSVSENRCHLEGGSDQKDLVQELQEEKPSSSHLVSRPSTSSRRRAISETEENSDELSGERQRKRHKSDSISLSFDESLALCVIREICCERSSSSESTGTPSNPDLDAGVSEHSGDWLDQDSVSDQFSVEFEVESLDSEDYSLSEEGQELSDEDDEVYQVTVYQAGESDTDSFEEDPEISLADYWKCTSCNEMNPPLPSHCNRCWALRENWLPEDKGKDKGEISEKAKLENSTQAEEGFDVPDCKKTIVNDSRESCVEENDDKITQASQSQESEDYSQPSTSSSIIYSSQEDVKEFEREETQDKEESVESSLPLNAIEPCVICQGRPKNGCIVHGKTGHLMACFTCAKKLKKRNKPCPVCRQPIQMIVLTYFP
697 NFkB inh = inhibitors of the PMA/ionomycin-induced NF-kB reporter in 697 B cells | 697 B-cell NF-kB luciferase reporter, 16 h | inhibition, % at 4 µM | 0.33% of 330,000 active | AID 435022; in the data active = inhibition above about 35%
Jurkat NFkB inh = lowers PMA/ionomycin-induced NF-kB signal in Jurkat cells; inhibition, % at 4 µM; AID 435003; PMA/ionomycin-induced NF-kB luciferase reporter, luminescence; 0.53% of 330,000 active; in the data active = inhibition above about 50%
aSyn 5UTR inh = MLPCN primary screen, SNCA 5' untranslated region. 0.82% of 300,000 active. alpha-synuclein 5'UTR reporter, inhibitor activity. AID 1813. inhibition, % (tested at 7.5 µM); in the data active = inhibition above about 60%;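 note: H4 neuroglioblastoma cells stably carrying SNCA 5'UTR luciferase fusion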
CSC inhib = cancer stem cell inhibition; 1.1% of 300,000 active; AID 2717; cancer stem cell-like cells viability, luminescence; inhibition, % at 7.5 µM; in the data active = inhibition above about 75%; tested in HMLE shEcad cells
Gli-Sufu antag = Gli-Sufu pathway antagonism; inhibition, % at 5 µM; Sufu-KO-LIGHT fibroblasts, Gli luciferase reporter luminescence; 0.74% of 340,000 active;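 active = inhibition above about 55%, limit read from the data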
Jurkat NFkB conf = lowers PMA/ionomycin-induced NF-kB signal in Jurkat cells; shares compounds with Jurkat NFkB inh; Jurkat NF-kB luciferase, 16 h; inhibition, % at 4 µM; 27% of 2,700 active; AID 435020;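 active = inhibition reaching about 45% at 4 µM in either replicate, limit read from the data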
697 NFkB conf = inhibitors of the PMA/ionomycin-induced NF-kB reporter in 697 B cells, retest. shares compounds with 697 NFkB inh. 697 B-cell NF-kB luciferase, 16 h. inhibition, % at 4 µM. 35% of 2,000 active; in the data active = inhibition mostly above about 28%, no sharp cut-off; inactive = mostly below about 22%
Mdm2 MdmX conf = human Mdm2/MdmX binding inhibition, confirmed | shares compounds with Mdm2-MdmX inh | luminescent assay | inhibition, % at 8 µM | 55% of 10,000 active; in the data active = inhibition above about 40%
Full FLuc ctr = inhibits full-length luciferase, flagging false Mdm2/MdmX hits; SaOS-2 full-length luciferase counterscreen, luminescence; 77% of 6,200 active; AID 504607; inhibition, % at 8 µM; shares compounds with Mdm2-MdmX inh;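 active = mean inhibition at 8 µM reaching about 37%, which flags the compound as non-specific, limit read from the data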;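 note: p53-null SaOS-2 cells with luciferase driven by a doxycycline-inducible promoter; compound on cells about two nights before reading with doxycycline added after day one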
Numbers stand for hits; . = inactive; / = no result shown. Only some compounds are listed: those with a hit (about 4.5% of all), similar ones and a draw of the others.

SMILES	Mdm2-MdmX inh	697 NFkB inh	Jurkat NFkB inh	aSyn 5UTR inh	CSC inhib	Gli-Sufu antag	Jurkat NFkB conf	697 NFkB conf	others
Nc1ccc(-c2nc3cc(N)ccc3s2)cc1	.	.	.	/	.	.	.	/
COc1cccc(/C=C/C(=O)Nc2ccc3c(c2)OCCO3)c1OC	.	.	.	.	.	.	.	/
CCOc1cc(CNCCc2ccc(S(N)(=O)=O)cc2)ccc1OCc1ccc(Cl)cc1	100.3	.	54.1	97.5	.	.	.	/	Mdm2 MdmX conf=67.6;Full FLuc ctr=65.1
CCOc1ccc2nc(-c3ccccc3)[nH]c2c1	.	.	.	.	.	.	/	.
Cc1nc(Nc2ccccc2)sc1-c1ccccc1	.	.	.	.	.	.	.	.
O=[N+]([O-])c1ccc(N2CCCC2)nc1N1CCCC1	.	.	.	.	/	.	/	/
COc1cc(/C=N/O)ccc1OCc1ccc(Cl)cc1	.	.	.	.	.	/	.	/
COc1ccc(C)c2sc(=NC(=O)c3ccc(C(C)=O)cc3)n(C)c12	.	.	.	.	.	.	.	.
C=CCNc1ncnc2c1cnn2-c1ccc(OC)cc1	.	.	.	.	.	.	.	/
COc1ccccc1N1CCN(c2ccc3ccccc3n2)CC1	.	.	.	.	.	.	.	.
CN(C(=O)c1ccc(OC2CCN(CCc3ccccc3)CC2)cc1)C1CCCCC1	.	.	.	.	.	.	/	/
Cc1cc(-c2nnc3sc(C4CCCCC4)nn23)n[nH]1	.	.	.	.	/	.	/	/
COc1cc(/C=C(/C#N)c2nc3ccccc3[nH]2)ccc1OCc1ccc(C(=O)O)o1	.	.	.	.	.	.	/	/
COc1cccc(/C=N/Nc2ccc(C(=O)O)cc2)c1O	54.3	.	88.1	112.7	.	72.7	56.8	/	Mdm2 MdmX conf=.
CN(C)CCNC(=O)C(=O)Nc1ccc2c(c1)N(S(=O)(=O)c1cccs1)CCC2	51	.	65	.	.	.	.	/	Mdm2 MdmX conf=72;Full FLuc ctr=62
COc1cc(NC(=O)COc2cc(O)c3c(c2)OC(C)(C)CC3=O)cc(OC)c1OC	.	59	58	.	.	70	76	48
COc1ccc(C)cc1NC(=O)CSc1ccc(-c2ccccn2)nn1	54.4	.	53.0	.	.	.	.	/	Mdm2 MdmX conf=55.4;Full FLuc ctr=51.5
CC(=O)Oc1cccc(N2C(=O)c3ccc(C(=O)Nc4c[nH]c(=O)[nH]c4=O)cc3C2=O)c1	.	.	.	.	.	.	/	/
O=C(CCCc1ccccc1)c1ccccc1	.	.	.	.	.	.	.	/
C[C@@H]1C=CC(=O)O[C@@H]1c1ccc(C(F)(F)F)cc1	75.7	60.4	97.2	.	91.7	/	96.8	.	Mdm2 MdmX conf=69.2;Full FLuc ctr=.
Cc1cccc(/C=N/Nc2nncc3ccccc23)c1	.	.	.	.	.	.	.	/
CC[C@@H]1C(c2ccc(F)cc2)=NN(c2ccc(Br)cc2)[C@H]1C(=O)N1CCOC1=O	.	.	/	/	/	.	/	/
CCc1ccc(-c2cnc3ccccc3n2)cc1NC(=O)CNC(=O)c1ccccc1	.	.	.	.	.	.	.	.
Cc1cc(C(=O)NC2CCCc3c2cnn3-c2ccc(C)c(C)c2)nc(C)n1 (stereo not drawn)	.	.	.	.	.	.	/	/
COc1ccc(-c2ccc3sc4ccccc4c(=O)c3c2)cn1	.	.	.	.	.	.	.	.
SMILES	Mdm2-MdmX inh	697 NFkB inh	Jurkat NFkB inh	aSyn 5UTR inh	CSC inhib	Gli-Sufu antag	Jurkat NFkB conf	697 NFkB conf	others
CCCCn1cnc2c(c(-c3ccccc3)c(-c3ccccc3)n2Cc2ccco2)c1=N	98	.	81	.	87	.	.	/	Mdm2 MdmX conf=73;Full FLuc ctr=60
CN(C)S(=O)(=O)c1ccc(Cl)c(NC(=O)COC(=O)CCC2CCCCC2)c1	.	.	.	/	.	.	/	/
O=C1CCC[C@@H]2[C@@H](Cc3ccccc3)[C@H](N3CCN(c4ccccc4)CC3)C[C@@H]3CCN1[C@@H]32	/	/	/	/	/	.	/	/
N#Cc1c(NC(=O)CSc2ncn[nH]2)sc2c1CCCC2	.	62	52	84	.	.	.	47
N=c1c2c(-c3ccccc3)c(-c3ccccc3)n(Cc3ccccc3)c2ncn1CCCn1ccnc1	100	37	58	.	.	.	.	24	Mdm2 MdmX conf=90;Full FLuc ctr=.
COc1ccc(CCNC(=O)c2c(O)c3c([nH]c2=O)CCCC3)cc1	.	.	.	.	/	.	/	/
C=C1C(=O)[C@@]23[C@H](O)C[C@@H]4C(C)(C)CC[C@H](O)[C@@]4(C)[C@@H]2CC[C@@H]1[C@H]3O	97.3	.	71.4	.	.	79.6	.	/	Mdm2 MdmX conf=99.7;Full FLuc ctr=47.6
O=C(Nc1ccc2oc(-c3ccccc3Cl)nc2c1)c1ncn[nH]1	.	.	.	.	.	.	/	.
COc1ccc(-c2nc3cc([N+](=O)[O-])ccc3o2)cc1	.	.	.	.	.	.	.	/
Cc1nc(NC(=O)C2CC2)sc1C(=O)Nc1cccc(Cl)c1	.	.	.	.	.	.	/	/
Clc1ccc(-c2csc3ncnc(NCCN4CCOCC4)c23)cc1	.	.	.	.	.	.	/	/
Cc1ccc(C(=O)/C=C/Nc2ccc3c(c2)OCO3)cc1	.	.	.	.	.	.	.	.
CC(C)(C)S(=O)(=O)c1cnc2c(-c3ccc(Cl)cc3)cnn2c1N	.	.	.	.	.	.	/	/
Cc1ccnc(NC(=O)Nc2ccc(F)cc2)c1	.	.	.	.	.	.	.	.
O=C(O)C1=CC(=C(c2ccc(O)c(C(=O)O)c2)c2ccc(O)c(C(=O)O)c2)C=CC1=O	/	/	/	/	.	/	/	/
Nc1c(-c2ccc(Cl)cc2)cnc2c(-c3ccccc3)cnn12	.	.	.	.	/	.	.	.
COC(=O)c1c(NC(=O)c2ccc([N+](=O)[O-])o2)sc2c1CCN(C(C)C)C2	97	.	66	105	.	.	.	/	Mdm2 MdmX conf=98;Full FLuc ctr=48
S=c1[nH]nc(-c2cc(-c3ccccc3)n[nH]2)n1/N=C/c1ccc(Br)s1	.	.	.	.	.	.	/	/
O=C(N/N=C/c1cn(-c2ccccc2)nc1-c1cc2ccccc2o1)c1ccncc1	.	.	.	.	.	.	.	/
Cc1oc(-c2ccc(Cl)cc2)nc1CS(=O)CC(=O)NCCCN1CCN(Cc2ccccc2)CC1 (stereo not drawn)	.	.	65	.	.	.	.	/
COC(=O)C1=C(C)N(CC2CC2)C(=O)N[C@H]1c1ccccc1	.	.	.	.	.	.	/	/
O=C(Nc1cccc(O)c1)c1cc(-c2cccs2)on1	.	.	.	.	.	.	.	/
Cc1cc(N2CCN(Cc3cn(C)nc3-c3cccc(Cl)c3)CC2)cc(C)n1	61.3	.	61.6	71.6	.	.	.	/	Mdm2 MdmX conf=62.5;Full FLuc ctr=42.7
COc1ccc(N(Cc2cc3cc(OC)ccc3[nH]c2=O)S(=O)(=O)c2ccc(NC(C)=O)cc2)cc1	77	.	69	93	.	.	.	/	Mdm2 MdmX conf=71;Full FLuc ctr=65
O=C(Oc1ccc2ccccc2c1Br)N1CCCCCC1	59	.	.	.	.	.	.	.	Mdm2 MdmX conf=42;Full FLuc ctr=150
O=C(C=Cc1ccccc1O)c1ccccc1O	/	/	/	/	/	.	/	/
